IMPase Li inh = qHTS Assay for Identifying the Cell-Membrane Permeable IMPase Inhibitors: Potentiation with Lithium. CHO-M1 cells, IP1 TR-FRET (IP-One), carbachol + lithium. Potency, µM (highest dose often 59.4 µM), for inactives: at the top dose activity, negative = IMPase inhibition, usual class: inhibitors. 0.35% of 210,000 active. AID 1457, 2008;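 note: IP1 builds up when IMPase is blocked and the TR-FRET signal falls; potency is the fitted concentration of half-maximal effect; plate controls were basal vehicle for no effect and high inhibitor control for full effect; nearly all actives have a fitted effect of over 50% in size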
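IP1 accumulation measured by competitive TR-FRET in lysed CHO-M1 cells after 30 min compound exposure at 37C, with a small lithium addition to potentiate weak responses. Hill-equation AC50 from ratio and donor-channel data.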
PNC inhibitor = High Content Assay for Compounds that inhibit the Assembly of the Perinucleolar Compartment; PC3M PTB-GFP, PNC prevalence imaging, 16 h; stronger effect = lower value; activity change (PNC), negative = inhibition, % at 10 µM; 3.1% of 140,000 active;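 active = readout at or below -70, meaning at least 70% loss of cells showing the perinucleolar compartment, a nuclear body marking cancer cells; inconclusive = readout between -30 and a set limit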;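 note: plate controls were DMSO wells for no effect and camptothecin positive control wells for full effect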
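PC3M cells stably expressing PTB-GFP, 750–1000 cells/well, treated 16 h at 37 °C with compound (23 nl of library stock), in duplicate. After paraformaldehyde fixation and Hoechst stain, imaged at 20x; PNC prevalence scored by image analysis.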
ALOX12 inhib = qHTS Assay for Inhibitors of 12-hLO (12-human lipoxygenase). purified 12-hLO, xylenol orange hydroperoxide absorbance. Potency, µM (top dose mostly 57.1 µM), for the others: at the highest dose activity change, negative = inhibition, most hits filed as inhibitors. 0.12% of 150,000 active. AID 1452, 2008; note: potency is the fitted concentration of half-maximal effect; nearly all actives have a fitted effect of over 55% in size
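Lipoxygenase turnover measured by absorbance at 573 and 405 nm after Fe-XO development. Human 12hLO 150 nM, arachidonate 40 uM, pH 7.0 Hepes buffer with detergent; 15 min compound preincubation, 30 min reaction.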
HPGD block = qHTS Assay for Inhibitors of HPGD (15-Hydroxyprostaglandin Dehydrogenase). AID 894, 2007. Potency, µM, without a hit: at the highest dose activity change, negative = inhibition, hits mostly inhibitors. 4.3% of 150,000 active. 15-hydroxyprostaglandin dehydrogenase [NAD(+)] (Homo sapiens), P15428. purified HPGD, NADH fluorescence kinetic, PGE2 substrate; active = well fitted inhibition curve with a large enough effect, not every such curve was filed as active; inconclusive = small, poorly fitted or top-dose-only effect, or another doubt; inactive = no such curve, though single readings can be large or run the other way; note: potency is the fitted concentration of half-maximal effect
Target sequence (P15428 whole entry, looked up): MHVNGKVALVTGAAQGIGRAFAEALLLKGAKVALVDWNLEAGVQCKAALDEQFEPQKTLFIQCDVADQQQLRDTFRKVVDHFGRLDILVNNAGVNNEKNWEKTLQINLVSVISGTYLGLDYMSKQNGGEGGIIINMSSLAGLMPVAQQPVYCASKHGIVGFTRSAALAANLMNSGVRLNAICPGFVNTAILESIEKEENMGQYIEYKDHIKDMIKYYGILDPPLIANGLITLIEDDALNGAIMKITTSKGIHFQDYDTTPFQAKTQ
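20 nM HPGD preincubated 15 min at room temperature with compound in 50 mM Tris-HCl pH 8, 0.01% Tween 20. Started with 1 mM NAD+ and 30 uM prostaglandin E2; NADH fluorescence (360/450 nm) read 5 times over 30-s intervals, last minus first.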
IMPase cell inh = qHTS Assay for Identifying the Cell-Membrane Permeable IMPase Inhibitors; inhibition (IP1 accumulation), % at 46.1 µM; Inositol monophosphatase 1 (Rattus norvegicus), P97697; 120,000 tested, under 10 active; CHO-M1 cells, IP1 accumulation, HTRF TR-FRET ratio; active = well fitted curve in the direction sought with a large enough effect in the signal ratio, not every such curve was filed as active; inconclusive = small, poorly fitted or top-dose-only effect, or a change in a side signal; inactive = no such curve, though single readings can be large or run the other way; the % refers to the signal ratio;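 note: cells stimulated with carbachol in lithium chloride buffer; plate controls were DMSO basal wells for no effect and reference inhibitor wells for full effect; higher means more IMPase inhibition seen as more IP1 and lower FRET ratio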
Target sequence (P97697 whole entry, looked up): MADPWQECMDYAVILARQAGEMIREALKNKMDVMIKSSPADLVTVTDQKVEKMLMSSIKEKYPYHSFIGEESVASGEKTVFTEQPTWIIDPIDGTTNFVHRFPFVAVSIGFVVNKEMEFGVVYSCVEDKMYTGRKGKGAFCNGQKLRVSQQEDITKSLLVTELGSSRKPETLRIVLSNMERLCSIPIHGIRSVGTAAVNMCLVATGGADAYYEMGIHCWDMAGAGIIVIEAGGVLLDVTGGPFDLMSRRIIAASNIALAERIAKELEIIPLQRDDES
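CHO-M1 cells (CHO stably expressing M1 receptor), compound up to 46 uM final, stimulated with carbachol (50 uM as added) in buffer with 50mM LiCl, pH 7.4, 30 min at 37C. Cytosolic IP1 read by TR-FRET; AC50 from Hill fits.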
ALOX15B inhib = qHTS Assay for Inhibitors of 15-hLO-2 (15-human lipoxygenase 2). AID 881, 2007. purified 15hLO-2, xylenol orange hydroperoxide absorbance. 0.56% of 110,000 active. Potency, µM (doses to about 57.1 µM), inactives show at the top dose activity change, negative = inhibition, hits mostly inhibitors; note: potency is the fitted concentration of half-maximal effect; nearly all actives have a fitted effect of over 60% in size
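Screening format was qHTS against 50 nM purified 15hLO-2 in Hepes pH 7.5 with detergent. Activity follows hydroperoxide formation from 45 uM arachidonic acid, measured as 573:405 nm absorbance ratio of the ferric-xylenol orange complex.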
Active calls of the source: *; ? = inconclusive; · = no result shown; [ ] = dose if it differs, or a comment. Hits are enriched below; roughly 5.3% of the tested compounds scored in any of these assays. Unless noted, calls come from the whole dose curve; as a rule, active = well fitted curve in the direction sought with a large enough effect; inconclusive = small, poorly fitted or top-dose-only effect, or another doubt; inactive = no such curve, though single readings can be large; an effect the other way counts as inactive or inconclusive. Unless noted, % is set by controls: 0 for no effect and ±100 for the full control effect.

SMILES	IMPase Li inh	PNC inhibitor	ALOX12 inhib	HPGD block	IMPase cell inh	ALOX15B inhib
C=CCSC1=NC(=O)/C(=C/c2cccs2)S1	-5%	16	-1%	32µM*	·	·
COc1cc(NC(=S)NCCC(c2ccccc2)c2ccccc2)c(OC)cc1Cl	·	74	22µM*	·	-21	·
O=C(O)C1=CC(=C(c2ccc(O)c(C(=O)O)c2)c2ccc(O)c(C(=O)O)c2)C=CC1=O	?	·	?	?	?	7.9µM*
Oc1ccccc1C(Sc1nc2ccccc2s1)Sc1nc2ccccc2s1	-7%	·	-9%[11.4 µM]	4µM*	·	?
Cc1nc(N2CCOCC2)c2nc(-c3ccccc3)n(CC(C)(C)CN(C)C)c2n1	-7%	·	1%	?	·	20%
O=C(CCSCc1ccccc1Cl)NC1CCCC1	3%	-14	-2%	11µM*	0	·
COc1ccc(NS(=O)(=O)c2ccc(N3CCCC3)c(NC(=S)Nc3cccc(C)c3C)c2)cc1	6%	?	?	13µM*	·	·
CNc1ccc(O)cc1	49%	·	7%	13µM*	·	-15%
COc1ccc(NC2=C(Cl)C(=O)N(c3ccccc3)C2=O)c(OC)c1	15%	·	·	·	·	·
C=CCNC(=O)c1ccc(-c2nc(-c3ccc(Cl)c(Cl)c3)cs2)cc1	7%[38.3 µM]	57	-1%	-23%	1	2%
COc1ccccc1-n1c(SCC(=O)NC2CCCC2)nc2cccnc21	19%[38.3 µM]	0	-2%	14µM*	1	9%
CCOC(=O)c1ccc(N2C(=O)C3CC=CCC3C2=O)cc1 (configuration not stated)	26%[38.3 µM]	60	-1%	-8%	2	1%
CC(=O)N1CCC2(CC1)CN(Cc1ccccc1)C2	21%	·	-3%	-10%	·	0%
CC(=O)c1cccc(NC(=O)C23CC4CC(C2)CC(n2cncn2)(C4)C3)c1	4%	?	0%	-22%	·	·
NC(=O)c1ccccc1N/C=C/C(=O)c1ccc(Cl)cc1Cl	-10%[38.3 µM]	15	-6%	13µM*	6	3%
Cn1c(-c2ccc(F)cc2)cnc1NCc1cccc(F)c1	-6%[38.3 µM]	65	-1%	16µM*	10	30%
O=C1C2C(C(=O)N1/N=C/c1cccc([N+](=O)[O-])c1)C1C=CC2C12CC2 (configuration not stated)	5%	?	5%	16µM*	·	·
CC(NC(=O)Nc1cccc([N+](=O)[O-])c1)(C(F)(F)F)C(F)(F)F	14%[38.3 µM]	39	-3%	-15%	-14	-2%
O=C(c1cc(C(F)(F)F)cc(C(F)(F)F)c1)N1CCC2(CC1)CN(c1ccccn1)C2	14%	·	-11%	?	·	27%
CCN(CC)c1ccc(NC(=O)c2ccccc2F)cc1S(=O)(=O)Nc1ccccc1OC	10%	-15	-1%	14µM*	·	·
CCCCn1c(NC(=S)Nc2ccccc2)nc2ccccc21	-13%	29	?	-12%	·	·
CC(=O)C(C(C)=O)c1c(Cl)c(O)c(O)c2c(C(=O)c3ccccc3)coc12	10%[38.3 µM]	22	-28%	3.2µM*	10	?

Screening results deposited in PubChem BioAssay by National Center for Advancing Translational Sciences (NCATS).
